Test results reported in PubChem BioAssay AID1851 (National Center for Advancing Translational Sciences (NCATS), 2009).
Out of some 16,000 compounds screened, about 2,600 (16%) were called active. Another 20% or so got no clear call; they are omitted. Not all results are given here. Values without a mark were called inactive. Calls follow the shape of the dose curve; as a rule, active = well fitted curve in the direction sought with a large enough effect; inconclusive = small, poorly fitted or top-dose-only effect, or effect the other way; inactive = no such curve, though single readings can be large or run the other way.

target: Cytochrome P450 2D6 (Homo sapiens) (UniProt P10635); assay: Cytochrome panel assay with activity outcomes; conditions: recombinant CYP, pro-luciferin dealkylation, luminescence, p450-cyp2d6; series mostly up to 57.1 µM; activity, negative = inhibition: at the top concentration
Sequence (P10635 whole entry, looked up): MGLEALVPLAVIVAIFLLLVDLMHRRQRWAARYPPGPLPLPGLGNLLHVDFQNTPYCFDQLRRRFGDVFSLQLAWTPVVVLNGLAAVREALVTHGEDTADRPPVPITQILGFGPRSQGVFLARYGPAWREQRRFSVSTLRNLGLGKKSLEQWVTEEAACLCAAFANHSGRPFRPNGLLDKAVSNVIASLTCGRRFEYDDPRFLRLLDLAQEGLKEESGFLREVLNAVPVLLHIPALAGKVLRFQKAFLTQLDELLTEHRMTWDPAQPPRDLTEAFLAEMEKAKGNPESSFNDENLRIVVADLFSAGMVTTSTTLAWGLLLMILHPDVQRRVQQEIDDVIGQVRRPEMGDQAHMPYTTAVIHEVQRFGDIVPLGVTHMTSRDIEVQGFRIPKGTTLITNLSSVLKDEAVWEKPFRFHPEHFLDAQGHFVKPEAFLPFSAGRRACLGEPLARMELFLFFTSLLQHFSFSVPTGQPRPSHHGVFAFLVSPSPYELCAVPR
% is scaled to controls: 0 for no effect and ±100 for the full control effect.

Compound	activity, negative = inhibition	AC50
O=c1oc(-c2ccco2)nc2c1cnn2-c1ccccc1	-9.11%	
O=C(NCCCn1ccnc1)Nc1ccc(Cl)cc1		1.58 µM (active)
Cc1cc(C)cc(N(C(=O)Cc2cccs2)C(C(=O)NC2CCCCC2)c2ccccn2)c1 (centres undefined)	-21.3%	
C[C@@H](C(=O)Nc1ccc2ccccc2c1)[C@@H]1C[C@@]1(C)[C@@H](NC(=O)c1cnccn1)c1ccccc1	-6.62%	
S=C(NCCSCc1ccc(Cl)cc1Cl)Nc1ccccc1		6.31 µM (active)
C=CCN(CC=C)C(=S)Nc1ccccc1	-8.91%	
CN(C)CCN1C(=O)C(O)=C(C(=O)c2cc3ccccc3o2)C1c1cccc(Br)c1 (centres undefined)	-8.66%	
Cc1ccc(S(=O)(=O)NCc2ccccc2)cc1	0.206%	
C[C@@H](Cc1ccccc1)Nc1ncnc2c1ncn2[C@@H]1O[C@@H](CO)[C@H](O)[C@@H]1O	-5.49%	
C#CCSc1nnc(-c2cc3c(C(F)(F)F)nn(C)c3s2)n1C	-7.93%	
CCOC(=O)C1=C(CN2c3ccccc3CC2C)NC(=O)NC1c1ccccc1 (centres undefined)	-19.8%	
CCNc1ncc2nc(-c3ccccc3)c(=O)n(C)c2n1	-0.71%	
Nc1ccc(N2CCN(C(=O)c3ccco3)CC2)cc1	-24.1%	
CS(=O)(=O)N1CCN(c2ccc(C(=O)NC3C4CC5CC(C4)CC3C5)cc2[N+](=O)[O-])CC1 (centres undefined)	-10%	
C=CCSc1ncccc1C(=O)NCc1ccc(C)cc1	-19.5%	
Cc1cccc(C)c1NC(=O)COc1cccc(/C=N/NC(=O)C(=O)NCc2ccccc2)c1	3.74%	
O=C1C(CCS(=O)c2ccccc2)C(=O)N(c2ccccc2)N1c1ccccc1 (centres undefined)	2.11% [at 25.6 µM]	
Cc1ccc(NC(=O)N/C=C/c2ccc(Cl)cc2)cc1	8.55%	
COC(=O)CSc1ccc(C#N)c(SCC(=O)OC)c1	-2.77%	
CCCc1cc2c(cc1NC(=O)c1ccccc1C)OCO2		8.91 µM (active)
Cc1cccc(N(CC(=O)NCCSCc2ccco2)S(=O)(=O)c2ccccc2)c1		10 µM (active)
CCOc1ccc(-n2ccnc2SCC(=O)Nc2nnc(CC)s2)cc1	-2.1%	
N#Cc1ccc(-c2ccc(F)cc2)nc1Oc1ccc(Cl)c(Cl)c1	1.51%	
O=C(CSc1ccc(Cl)cc1)Nc1ccc(N2CCN(C(=O)c3ccc(Cl)cc3)CC2)cc1	-21.1%	
Cc1ccc(NC(=O)CCN2C(=O)c3ccncc3C2=O)cc1	1.26%	
Cc1cc2c(cc1C)NC(c1nc3ccccc3[nH]1)C1=C(CC(C)(C)CC1=O)N2 (centres undefined)	-11.2%	

Compound	activity, negative = inhibition	AC50
CCOc1ccc(NC(=O)N2CCC(C(N)=O)(N3CCCCC3)CC2)cc1	14.7%	
COc1ccc(C(=O)Nn2cnc3ccccc3c2=O)c(OC)c1	-18.9%	
Nc1nc(Cl)nc2c1ncn2[C@@H]1O[C@@H](COP(=O)(O)OP(=O)(O)OP(=O)(O)O)[C@@H](O)[C@H]1O	-0.437%	
CCCCCCN1Cc2ccccc2C1		3.55 µM (active)
CCOC(=O)C(C)(C)[C@H](O)C(C)C	10.9% [at 11.4 µM]	
COc1ccc(C[C@@H]2c3cc(OC)c(OC)cc3CC[N@+]2(C)CCC(=O)OCCCCCOC(=O)CC[N@@+]2(C)CCc3cc(OC)c(OC)cc3[C@H]2Cc2ccc(OC)c(OC)c2)cc1OC	-15.6% [at 25.6 µM]	
Cn1c(=O)c(-c2ccc(Cl)cc2)nc2cnc(Nc3ccccc3)nc21	-3.12%	
CC(C)Oc1cccc(C(=O)NC(=S)N2CCN(c3ccc(C(F)(F)F)cc3[N+](=O)[O-])CC2)c1	-16.2%	
CCN(/C=N/c1sc2c(c1C#N)CCCCC2)CC	-33.3%	
COc1cccc(Cn2c(=O)c(-c3cccc(C#N)c3)nc3cnc(OC)nc32)c1	-6.2%	
COC(=O)c1sccc1NC(=O)c1cc(-c2ccc(C)cc2C)nc2ccccc12	2.41%	
Cc1ccc(N=Nc2c(=O)[nH]n3c(C)cc(C)nc23)cc1	25.6%	
CCC(=O)NNC(=O)CCC(=O)Nc1ccccc1	18%	
CC(=O)Nc1ccc2nc(C3CCCCC3)[nH]c2c1		12.6 µM (active)
O=c1c2c(n3cnnc3n1-c1ccccc1)-c1ccccc1CC21CCCCC1	-2.53%	
Cc1nnc(SCC(=O)Nc2nccs2)[nH]c1=O	4.05%	
C/C(=N\NC(=O)c1ccccc1C)c1ccc(NC(=O)c2cccs2)cc1	-5.07%	
Cc1cnc(CNc2ccnc(-c3ccccc3Cl)n2)cn1	-5.09%	
Cc1ccc(C(=O)N/C(=C\c2ccc([N+](=O)[O-])cc2)C(=O)NCCc2ccccc2)cc1	-2.99%	
S=c1[nH]c2cc(Cl)ccc2s1	-23.7%	
Cc1cccc(NC(=S)NC(=O)CCc2ccccc2)c1	-17.4%	
Cc1ccc(NC2c3ncccc3C(=O)N2Cc2ccc(F)cc2)cc1 (centres undefined)	-10.5%	
O=C(NCc1ccccc1)c1onc(CSc2ccc(F)cc2)c1C(=O)NCCCN1CCOCC1		10 µM (active)
COc1ccc(C(=O)Oc2cc(/C=N/NS(=O)(=O)c3ccc(C)cc3)ccc2OC)cc1	1.92%	
NCCS	-1.11%	
COc1ccc(CCNC(=O)Cn2c(=O)oc3ccccc32)cc1OC	-18.7%	

Compound	activity, negative = inhibition	AC50
CC(=C/c1ccccc1)/C=N/n1cnnc1	-4.74%	
COc1ccc2[nH]cc(CCNc3cc(-c4ccccc4OC)ncn3)c2c1		12.6 µM (active)
Clc1cccc(Cl)c1CSc1nnc(/C=C/c2ccccc2)o1		28.2 µM (active)
CNc1nc(C)cc(C)c1S(=O)(=O)c1ccc(C)cc1	11.4%	
CCSc1ncc(/C=N/Nc2ccc(F)cc2)n1C		0.631 µM (active)
C/C(CCc1ccc2c(c1)OCO2)=N\N=C1\NC(=O)CC(C(=O)Nc2ccccc2)S1 (centres undefined)		8.91 µM (active)
Cc1ccc(S(=O)(=O)Nc2nc3ccccc3nc2N2CCc3ccccc3C2)cc1	-14.3%	
c1ccc(CSc2nnc3c4ccccc4c4ccccc4c3n2)cc1	-1.49% [at 11.4 µM]	
CCOc1cccc(CNCCNC(=O)c2nonc2N)c1		2.24 µM (active)
Cc1ccc(S(=O)(=O)ON=C2CCN(S(=O)(=O)c3ccccc3)CC2)cc1	-26.8%	
CCCCCCCCCn1cc(C(C)=O)c(=O)[nH]c1=O	6.59%	
Nc1nc2c(ncn2[C@@H]2C=C[C@@H](CO)C2)c(=O)[nH]1	4.55% [at 11.4 µM]	
COc1ccc(CNC(=O)/C=C/c2ccc(OCCCF)cc2)cc1	-20.6%	
Cc1cc(C)cc(-n2c(C)cc(C=C(C#N)C#N)c2C)c1	25.6%	
COC(=O)[C@@]1(Cc2ccccc2)[C@H]2c3cc(C(=O)N4CCCC4)n(Cc4nc5ccccc5[nH]4)c3C[C@H]2CN1C(=O)c1ccccc1		7.94 µM (active)
Cn1cccc1C(=O)N1CCC[C@@]2(CCN(c3ccncc3)C2)C1	-6.49%	
Cc1cccc(C)c1NC(=O)CSc1nc(C)c(CC(=O)c2ccc(Br)cc2)c(C)c1C#N	-9.75%	
C[C@H](NC(=O)Cn1cncn1)c1ccccc1	9.25%	
CC(C)Cn1c(C(C)C)nc([N+](=O)[O-])c1S(=O)(=O)c1ccc(F)cc1	18.2%	
Cc1nc(NC(=O)c2ccccc2)sc1-c1csc(Nc2ccc(Cl)cc2)n1	-21.7%	
CCOC(=O)C1=C(c2ccccc2)N=c2s/c(=C\c3cccc(O)c3)c(=O)n2C1c1cccs1 (centres undefined)		3.16 µM (active)
O=C(/C=C\c1ccccc1)c1ccccc1O	-5.64% [at 11.4 µM]	
CCCCN1C(=O)CCC(C(=O)O)C1c1ccccc1 (centres undefined)	-3.9%	
c1ccc(-c2n[nH]c(-c3ccccc3)c2-c2nc3ccccc3[nH]2)cc1	-22.8%	
CCOCCCN1C(=O)CN(C2CCCCCC2)C(=O)C1c1ccc(OC)cc1 (centres undefined)	-20.1%	
COc1ccc(Sc2nc3ccccc3n3c(C(F)(F)F)nnc23)cc1	-12.8%	

Compound	activity, negative = inhibition	AC50
CN1CCc2cc(Cl)c(O)cc2[C@H](c2ccccc2)C1		0.631 µM (active)
O=C(CSc1nnc(CNc2ccccc2)o1)N1CCCc2ccccc21	-17.2%	
CCN(CC)S(=O)(=O)c1cccc2c(N(C)C)cccc12	-11.4%	
NS(=O)(=O)c1ccc(NCc2cnc3ccccc3n2)cc1	16.5% [at 11.4 µM]	
COc1ccc(NC(=O)N2CCCC3(CCN(C(=O)c4c(C)noc4C)CC3)C2)cc1		10 µM (active)
CC(C)OC(=O)CC12CN(C)CC(CC(=O)OC(C)C)(CN(C)C1)C2=O		2.51 µM (active)
COCCn1c(=O)c(-c2ccccc2)nc2cnc(Nc3ccccc3)nc21	0.836%	
CC1=NN(c2ccccc2)C(=O)[C@@H]1N=Nc1ccc(S(N)(=O)=O)cc1	8.14% [at 11.4 µM]	
COCCCNC(=O)C1CCN(S(=O)(=O)N(CC(C)C)CC(C)C)CC1	8.44%	
Cc1cccc(N2CC(O)=C(c3nc4ccccc4n3C)C2=N)c1	-23.1%	
CCN1C(=O)[C@H]2[C@H]3[C@H](O)[C@H](O)C/C(=N/OCC[C@H]4C=C[C@H](OC(C)=O)[C@@H](COC(C)=O)O4)[C@@H]3CC[C@@H]2C1=O	-11.1% [at 11.4 µM]	
COc1ccccc1Cn1nnc2c(=O)[nH]c(C3CCN(C(=O)c4ccc(C)cc4)CC3)nc21	-27.8%	
CN1CCN(c2ncc3nc(-c4ccc(F)cc4)c(=O)n(C4CC4)c3n2)CC1	2.59%	
CC1CCC(C(=O)NC(C(=O)N2CCC(N3CCCCC3)CC2)C(C)C)CC1 (centres undefined)	-5.87%	
C/C(Cl)=C\Cn1c(N2CCCC2)nc2c1c(=O)[nH]c(=O)n2C	-1.19%	
CNC(=O)[C@H](C)[C@@H]1C[C@@]1(C)[C@@H](NC(=O)OCc1ccccc1)c1ccccc1		3.16 µM (active)
COc1cccc(CNCCNC(=O)c2nonc2N)c1		3.16 µM (active)
NC(N)=Nc1nc(CCN2C(=O)c3ccccc3C2=O)cs1		15.8 µM (active)
CCc1ccc(C(=O)COC(=O)C(Cc2ccccc2)NC(=O)C2CCC(C)CC2)cc1 (centres undefined)	0.801%	
CCCC(CCC)C(=O)NNc1cc(=O)c2c(=O)n(C)c(=O)n(C)c2[nH]1	-14.7%	
O=c1[nH]c2cc([N+](=O)[O-])c([N+](=O)[O-])cc2[nH]c1=O	-3.93%	
Cc1cc(N2C(=O)C(O)=C(C(=O)c3cccs3)C2c2cccc(O)c2)no1 (centres undefined)	-3.43%	
O=[N+]([O-])c1ccc2c(c1)S(=O)c1ccccc1-2 (centres undefined)	-5.2% [at 11.4 µM]	
CCN1C(=O)/C(=C2\SC(=S)N(CCCOC)C2=O)c2ccccc21	-10.4%	
COCCNC(=O)C1CCN(S(=O)(=O)N2CCC3(CC2)OCCO3)CC1	24.2%	
COc1ccc2cc3cc(C(=O)Nc4ccc5c(c4)OCO5)oc3nc2c1	-26.3%	
